# Results from PubChem BioAssay AID1246 (Columbia University Molecular Screening Center, 2008).
# In all, about 120,000 compounds went through this assay and about 840 (0.7%) were called active.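 The calls were made as follows: active = inhibition above the batch mean plus 3 SD, and confirmed as a hit on visual image review (cut at about 43% in these data); inconclusive = passes the inhibition cutoff but fails visual image review; inactive = the rest.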 The entries come from a sample that favours actives as a whole.
# Assay: E-selectin induction blockers in HUVEC – imaging, immunofluorescence, high content, primary screen (AID 1246);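 also: 0% = TNF-stimulated DMSO wells and 100% = unstimulated control wells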
# Conditions: HUVEC TNFa-induced E-selectin immunofluorescence, at 2 µM, hits give high values
row,Compound,inhibition
1,CC1CC(C)CN(S(=O)(=O)c2ccc(C(=O)NN3CCOCC3)cc2)C1 (stereo not given),-4.78% (inactive)
2,CCn1c(COc2ccccc2)nnc1SCC(=O)NCc1ccco1,-14.4% (inactive)
3,Cc1cccc(C(=O)NNC(=O)c2cccc([N+](=O)[O-])c2)c1,-0.72% (inactive)
4,COc1ccc(C2N=C(N)N=C(N)N2c2ccccc2)cc1OC (stereo not given),62.9% (active)
5,CC1CCC2(CC1)NC(=O)N(Cc1nnc(-c3cccs3)o1)C2=O (stereo not given),-9.64% (inactive)
6,C=CCn1c(=O)c2ccccc2n2c(SCC(=O)N3CCCc4ccccc43)nnc12,80.1% (active)
7,CCc1ccc(NC(=O)Cn2nc(C)c([N+](=O)[O-])c2C)cc1,24.3% (inactive)
8,Cn1c(CCC(=O)Nc2ccccc2F)nnc1SCC(=O)Nc1ccccc1Cl,-44.5% (inactive)
9,CC(C)C(c1nnnn1Cc1ccccc1)N1CCC(C(N)=O)CC1 (stereo not given),100% (active)
10,Cc1ccc(OCC(=O)Nc2ccc(S(=O)(=O)Nc3ccccn3)cc2)cc1,-18.7% (inactive)
11,COc1ccc(OCC(=O)Nc2ccc(N3CCC(C)CC3)cc2)cc1,-61.5% (inactive)
12,CCOC(=O)c1nc(C)n(-c2ccc(Cl)cc2Cl)n1,-32.4% (inactive)
13,CCN(CC)c1ccc2c(Nc3ccccc3)c(C=O)c(=O)oc2c1,-20.2% (inactive)
14,O=C(Cc1cccs1)Nc1nnc(SCc2ccc(F)cc2)s1,-12.5% (inactive)
15,Cc1ccc(S(=O)(=O)N(C)C)cc1NC(=O)c1ccccc1Br,21.2% (inactive)
16,COc1ccc(NC(=O)c2ccc(OC)cc2)cc1,-30.5% (inactive)
17,Cn1c(=O)cc(OCCCC(=O)N2CCN(Cc3ccc4c(c3)OCO4)CC2)c2ccccc21,52.1% (active)
18,O=c1cc(O)c(-c2cccc(C(F)(F)F)c2)c(Cl)[nH]1,14.3% (inactive)
19,COc1ccc(C(=O)Nc2ccc(S(=O)(=O)NC(C)C)cc2)cc1,-8.02% (inactive)
20,Cc1cnc(C(=O)OCC(=O)NCCCc2ccccc2)cn1,-18.2% (inactive)
21,Cc1cc(C)n2nc(C(=O)N(C)C(c3ccccc3)c3ccccc3)nc2n1,45.1% (active)
22,Cc1nc(-c2ccc(Cl)cc2)sc1C(=O)CBr,24.5% (inactive)
23,CCc1ccccc1NC(=S)N(CCN1CCCCCC1)Cc1ccco1,-12.7% (inactive)
24,Brc1cc(/C=N/n2cnnc2)oc1Br,-13.4% (inactive)
25,COC(=O)Cn1cc(/C=C/[N+](=O)[O-])c2ccccc21,-39.6% (inactive)

row,Compound,inhibition
1,CCC(C)CN1CCC(CO)(Cc2ccccc2Cl)CC1 (stereo not given),-16.5% (inactive)
2,COCCNC(=O)CN(C(=O)CCC(=O)Nc1cc(C)on1)c1ccc(C)cc1C,-15.2% (inactive)
3,Cc1ccc(CSc2nc3[nH]ncc3c(=O)[nH]2)cc1,16% (inactive)
4,N#CC1=C(N)Oc2[nH]c(=S)[nH]c(=O)c2C12C(=O)Nc1ccccc12 (stereo not given),-26.7% (inactive)
5,N/C(Cc1ccc([N+](=O)[O-])cc1)=N\OC(=O)C1CCCCC1,-1.96% (inactive)
6,CCOC(=O)c1c(NC(=O)CSc2nnc(CNc3ccc(C)cc3C)o2)sc(C)c1C,74.5% (active)
7,COCCNC(=O)/C(C#N)=C/c1nc(N(C)C)n(-c2ccc(F)cc2)c1Cl,6.3% (inactive)
8,COCc1ccc(C(=O)N2CCc3c([nH]c4ccccc34)C2c2ccccn2)s1 (stereo not given),4.79% (inactive)
9,C/[N+]([O-])=C\c1ccc([N+](=O)[O-])o1,-20.9% (inactive)
10,COC(=O)C1=C(C)N(C)C(=O)NC1c1ccc([N+](=O)[O-])o1 (stereo not given),4.38% (inactive)
11,Cc1ccc(C(c2nnnn2CS(=O)(=O)c2ccc(C)cc2)N2CCC(C(N)=O)CC2)cc1 (stereo not given),-22.9% (inactive)
12,O=[n+]1c2c(n([O-])c3cc(Br)ccc31)CCC2,8.3% (inactive)
13,O=C(COC(=O)c1ccco1)NCc1ccc(Cl)cc1,-1.29% (inactive)
14,CC(=O)C1(C)N(O)C(C)(C)C(c2cccs2)=[N+]1[O-] (stereo not given),-15.7% (inactive)
15,CCCCOc1ccc(N(CC(=O)NCC2CCCO2)C(=O)CCC(=O)Nc2cc(C)ccn2)cc1 (stereo not given),13.7% (inactive)
16,CC(=O)c1cnc(-c2ccccc2)s1,-23.3% (inactive)
17,C(=N/N1CCN(c2ccccc2)CC1)/c1cccs1,-23.6% (inactive)
18,Cc1ccc(NC(=O)c2oc3ccccc3c2C)c([N+](=O)[O-])c1,7.01% (inactive)
19,CN(C)CC(C)(C)CNC(=O)c1cc(Br)cc(Br)c1O,0.11% (inactive)
20,Cc1ccc(-c2csc3nnc(SCC(=O)NCc4ccco4)n23)cc1,-6.76% (inactive)
21,O=S(=O)(/N=C(/Nc1ccccn1)c1ccccc1)c1ccc(Cl)cc1,-19.7% (inactive)
22,Cc1cc(C)n2nc(C(=O)N3CCN(Cc4ccc5c(c4)OCO5)CC3)nc2n1,-35.2% (inactive)
23,CCOc1cc(-c2nc3cc(C)ccn3c2NCC2CCCO2)ccc1O (stereo not given),-1.41% (inactive)
24,CCCNc1ncnc2sc(C)c(C)c12,99.7% (active)
25,N/C(Cc1ccc([N+](=O)[O-])cc1)=N\OC(=O)COc1ccc2ccccc2c1,62.5% (active)
